Measured values as given in PubChem BioAssay AID720584 (National Center for Advancing Translational Sciences (NCATS), 2013).
This is one part of the list. Results filed as inconclusive are left out. A number with no mark means an inactive call. Activity calls are given as the source filed them. Calls come from the whole dose curve; as a rule, active = well fitted inhibition curve with a large enough effect; inconclusive = small, poorly fitted or top-dose-only effect; inactive = flat fitted curve, though single readings scatter.

test system: Trypanosoma brucei pyruvate kinase (TbPYK); test: qHTS of Trypanosoma Brucei Inhibitors: Orthogonal Assay for Cherry-picked Compounds; conditions: recombinant TbPYK, ADP-Glo luminescence, 60 min; series mostly up to 76.9 µM; activity change, negative = inhibition: at the top concentration; note: nearly all actives have a fitted effect of over 75% in size
From the text: Members of the Trypanosomatidae family of parasitic protozoans cause a spectrum of diseases throughout the tropical and subtropical world. Sleeping sickness, caused by two subspecies of Trypanosoma brucei, is endemic to areas of sub-Saharan Africa, while Chagas' disease, a manifestation of Trypanosoma cruzi infection, is prevalent throughout Central and South America. In addition, many species of Leishmania are responsible for a range of cutaneous and visceral diseases, causing ulcers, destructive lesions and kalaazar, a lethal infection of the viscera. These diseases cause severe public health and economic burdens on populations that are often already caught in a tragic cycle of poverty, poor nutrition and disease. Collectively, parasites of the trypanosomatid family infect 30 million people worldwide (~500 million live in endemic areas), and account for ~130K deaths annually. Existing treatments have developed little in the past 50 years, and suffer from toxicity, poor efficacy and resistance; the goal of this project is to develop lead drugs that will be suitable for entry into pre-clinical trials. […] Glycolysis in axenically cultured T. cruzi, representing the intracellular pathogenic stage, is also essential for these parasites. {Engel, 1987} This project aims to discover and optimize selective inhibitors of the glycolytic enzyme pyruvate kinase (PYK) from Trypanosoma brucei, the parasite that causes sleeping sickness. […] Trypanosomatid PYKs show significant differences from their human counterparts including only 47-50% sequence identity and different allosteric and activation properties.{Callens, 1992} To this end, a qHTS was done against the MLSMR to discover inhibitors. To confirm activity of the cherrypicked compounds, an orthogonal assay was developed. While the primary qHTS provides a luminescence-based detection of TbPyK by measuring ATP production, the orthogonal assay will measure the amount of ADP substrate remaining. Decrease in activity signal indicative of inhibition of T. brucei proliferation is the desired outcome for this assay. NIH Molecular Libraries Probe Production Network [MLPCN] NIH Chemical Genomics Center [NCGC] Grant: MH095452 PI Name: Malcolm Walkinshaw, University of Edinburgh
Briefly, 2 uL of substrate/TbPYK buffer (all columns but column 4) are dispensed into Greiner white solid-bottom 1536-well assay plates. Column 4 gets just buffer without enzyme. Compounds are then transferred via Kalypsys pin tool equipped with 1536-pin array (10 nL slotted pins, V&P Scientific, San Diego, CA). Following addition of compound, 1 uL of ADP (130 uM final concentration, columns 1-48) is added to initiate the reaction. The plates are then incubated at room temperature for 60 minutes. ADP-Glo (Promega) reagent I is added (2.5 uL) and plates incubated for 10 minutes. ADP-Glo reagent II is then added (5 uL), followed by a 10 minute room temperature incubation, before being transferred to a ViewLux high-throughput CCD imager (PerkinElmer), wherein single end-point measurements of luminescence are acquired using a clear filter. All reagents are diluted in an assay buffer consisting of 50 mM TEA (pH 7.2), 100 mM KCl, 10 mM MgCl2, 0.05% BSA and 0.01% Tween-20.
% is set by controls: 0 for no effect and ±100 for the full control effect; potency is the fitted concentration of half-maximal effect.

Row | Structure (SMILES) | Potency | activity change, negative = inhibition [%]
1 | O=C(CSc1ccc(-c2ccco2)nn1)Nc1cccc(F)c1 | 31.6 µM (active) | 
2 | O=C(CN1CCN(c2ccc(O)cc2)CC1)Nc1cc(S(=O)(=O)N2CCOCC2)ccc1Cl | 12.6 µM (active) | 
3 | Cc1c(C)c(C)c(S(=O)(=O)N2CCC3(CC2)OCCO3)c(C)c1C |  | -2.02
4 | Cc1ccc(/C=C/C(=O)Nc2ccc([N+](=O)[O-])c(NC(=O)/C=C/c3ccc(C)o3)c2)o1 | 20 µM (active) | 
5 | COc1ccc(Cc2nnc(NS(=O)(=O)Cc3ccccc3)s2)cc1 |  | -11.1
6 | Cc1ccc(C)c2c1cc(C)c1nnc(SCC(=O)Nc3cccc(C(=O)O)c3)n12 | 1 µM (active) | 
7 | O=C(Nc1ccc(S(=O)(=O)N2CCOCC2)cc1)c1ccc2ncsc2c1 | 15.8 µM (active) | 
8 | O=c1[nH]c2ccccc2n2c(-c3ccccc3)nnc12 | 0.1 µM (active) | 
9 | Cc1cc(C2=NNC(=Nc3ccc(S(=O)(=O)N4CCOCC4)cc3)SC2)c(C)n1CC1CCCO1 (stereo unspecified) | 15.8 µM (active) | 
10 | O=C(COC(=O)c1ccccc1)c1ccc2c(c1)OCCO2 |  | 0.431
11 | c1ccc(-c2nnc3n2NC(c2ccc4c(c2)OCO4)S3)cc1 (stereo unspecified) | 0.141 µM (active) | 
12 | C=CCn1c(=S)[nH]c2scc(-c3ccco3)c2c1=O | 17.8 µM (active) | 
13 | Cc1cccc(-n2c(N)c(C(=O)N3CCN(C)CC3)sc2=S)c1 | 5.01 µM (active) | 
14 | Cc1ccc(NC(=O)c2cc(-c3ccc(C)o3)nc3ccccc23)nc1 | 35.5 µM (active) | 
15 | CN(c1ccccc1)S(=O)(=O)c1cccc(NC(=O)Cc2ccc(Cl)cc2)c1 | 12.6 µM (active) | 
16 | N#Cc1c(N2CCCCC2)nc(N)c2c(N)nc(SCC(=O)O)cc12 | 35.5 µM (active) | 

Row | Structure (SMILES) | Potency | activity change, negative = inhibition [%]
17 | Oc1c(CN2CCOCC2)ccc(CN2CCOCC2)c1O | 7.08 µM (active) | 
18 | Cc1cc(C#N)c(SCC(N)=O)nc1-c1ccc(F)cc1 | 5.01 µM (active) | 
19 | O=C(CSc1nnc(-c2ccco2)n1CC1CCCO1)c1ccccc1 (stereo unspecified) | 35.5 µM (active) | 
20 | O=C(CCCCCn1c(=S)[nH]c2ccsc2c1=O)NC1CCCCC1 | 14.1 µM (active) | 
21 | COc1cccc(C(=O)c2cc3ccc(O)cc3oc2=O)c1 |  | -2.74
22 | CSc1c(SCc2ccccc2)cnn(Cc2ccccc2)c1=O | 14.1 µM (active) | 
23 | COc1cccc(C(=O)Nc2ccc(N3CCCC3)cc2)c1 |  | -6.36
24 | Cc1nc2ccc(S(=O)(=O)NCC(=O)O)cc2s1 | 11.2 µM (active) | 
25 | CC(=O)N1CC[n+]2c(-c3ccc([N+](=O)[O-])cc3)csc21 | 1.78 µM (active) | 
26 | COc1cc(C2CC(=O)N3CN(Cc4ccccc4)CSC3=C2C#N)ccc1OCc1ccccc1 (stereo unspecified) | 0.447 µM (active) | 
27 | Cc1nonc1C(=O)N/N=C/c1ccc(O)cc1 |  | 13.7
28 | NC(=O)c1c(Nc2nc3c(F)cccc3s2)sc2c1CCCC2 | 8.91 µM (active) | 
29 | O=C1C=CC(=O)N1c1ccc(N2CCCCC2)cc1 | 3.55 µM (active) | 
30 | COC(=O)/C=C\C(=O)Nc1cccc([N+](=O)[O-])c1 | 17.8 µM (active) | 
31 | COCCNC(=O)Nc1ccc2nc(-c3ccco3)c(-c3ccco3)nc2c1 | 8.91 µM (active) | 
